Usually AC50 stands for the concentration giving half of the maximal activity seen.

Among all 16,000 compounds or so, about 4,000 (25%) were called active. Inconclusive results (about 26%) are left out. A selection follows. Values without a mark were called inactive. Calls follow the shape of the dose curve; as a rule, active = well fitted curve in the direction sought with a large enough effect; inconclusive = small, poorly fitted or top-dose-only effect, or effect the other way; inactive = no such curve, though single readings can be large or run the other way.
% is scaled to controls: 0 for no effect and ±100 for the full control effect.

The target of the test is Cytochrome P450 2C9 (Homo sapiens) (UniProt P11712). As to the kind of experiment: Cytochrome panel assay with activity outcomes. The conditions noted are these: recombinant CYP, pro-luciferin dealkylation, luminescence, p450-cyp2c9; series mostly up to 57.1 µM.
Cytochrome P450 2C9 (Homo sapiens), sequence (P11712 whole entry, looked up): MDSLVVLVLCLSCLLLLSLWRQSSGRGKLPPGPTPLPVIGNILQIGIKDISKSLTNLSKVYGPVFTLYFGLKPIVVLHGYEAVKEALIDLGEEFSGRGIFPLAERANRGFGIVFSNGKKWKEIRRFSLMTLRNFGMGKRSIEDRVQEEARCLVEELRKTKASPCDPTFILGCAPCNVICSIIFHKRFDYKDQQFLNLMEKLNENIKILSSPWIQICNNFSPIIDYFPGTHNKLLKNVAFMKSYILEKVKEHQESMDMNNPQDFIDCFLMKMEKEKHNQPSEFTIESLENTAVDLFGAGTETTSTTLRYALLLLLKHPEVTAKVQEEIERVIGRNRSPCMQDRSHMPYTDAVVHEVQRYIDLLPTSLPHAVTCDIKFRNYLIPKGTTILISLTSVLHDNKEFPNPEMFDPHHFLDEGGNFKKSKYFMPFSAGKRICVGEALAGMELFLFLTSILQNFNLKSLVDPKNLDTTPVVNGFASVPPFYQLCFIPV
In the case of `CC(C)C(=O)N1CCN(c2ccccc2NC(=O)c2cccc(Cl)c2)CC1`, the AC50 was 14.1 µM (active).

As for `Cc1nc(-c2cccnc2)sc1C(N)=O`, the AC50 entry is “inactive”.

With `COCCCNC(=O)C1CCC(=O)N1Cc1ccccc1Cl` (configuration not stated), the AC50 is 5.62 µM (active).

Regarding `CN(C)/C=C/C(=O)c1ccc(Cl)cc1`, the AC50 result is “inactive”.

As for `CC(C)NC(=O)N1CCCC2(CCN(C(=O)c3csnn3)CC2)C1`, the AC50 entry is “inactive”.

As to `Cc1ccc(C(=O)N/N=C\c2ccc[nH]2)cc1[N+](=O)[O-]`, the AC50 result is “inactive”.

For the molecule `CN1CCN(c2ncnc3ccc(-c4cccc(C#N)c4)cc23)CC1`, the activity, negative = inhibition is 10.4% [at 2.29 µM].

As for `c1ccc2c(CC3=NCCN3)cccc2c1`, the AC50 entry is “inactive”.

`Clc1ccccc1C(Nc1ncccn1)Nc1ncccn1`: the activity, negative = inhibition is 4.43% [at 11.4 µM].

Regarding `C/C(CCC(=O)OC[C@@H]1O[C@H](C#Cc2ccccc2)C=C[C@@H]1Oc1ccc(C)cc1)=N/O[C@@H](C)c1cn([C@H](CO)Cc2ccccc2)nn1`, the half-maximal activity concentration (AC50) was 3.16 µM (active).

With `CC(C)(Sc1ccc(CCN(CCCCC2CCCCC2)C(=O)NC2CCCCC2)cc1)C(=O)O`, the AC50 result is “inactive”.

`CCOC(=O)Cc1csc(NS(=O)(=O)c2ccccc2)n1`: the AC50 is 5.01 µM (active).

Turning to `CC1(C)Cc2ccccc2C(NNC(=O)c2ccncc2)=N1`, the AC50 result was “inactive”.

For the molecule `O=C(c1cc(C(F)(F)F)cc(C(F)(F)F)c1)N1CCC[C@@]2(CCN(Cc3ccncc3)C2)C1`, the half-maximal activity concentration (AC50) is 0.0794 µM (active).

Turning to `CCNc1ncc2nc(-c3ccccc3)c(=O)n(Cc3cccs3)c2n1`, the AC50 result was “inactive”.

As to `CC(C)=CCC/C(C)=C/CO/N=C1/C[C@@H](O)[C@@H](O)[C@@H]2[C@@H]3C(=O)N(C(C)(C)C)C(=O)[C@H]3CC[C@H]12`, the activity, negative = inhibition was 23% [at 11.4 µM].

As for `O=C1c2ccccc2C(=O)N1CCSC(=S)N1CCOCC1`, the AC50 result was “inactive”.

Turning to `CSc1nsc(SC)c1NC(=O)OCc1ccccc1`, the AC50 is 10 µM (active).

Regarding `CC(=O)NCCNc1ncncc1-c1ccccc1C(F)(F)F`, the activity, negative = inhibition was -11.4% [at 2.29 µM].

Turning to `CCn1c2ccc(Cl)cc2c2nc3ccccc3nc21`, the half-maximal activity concentration (AC50) was 10 µM (active).

Take `COc1ccc(C(=O)N2CCC3(CC2)CN(C(=O)Nc2ccccc2)C3)cc1`: the AC50 result is “inactive”.

For `COc1ccc(-c2nc3cnc(N4CCNCC4)nc3n(Cc3cccc(OC)c3)c2=O)cc1`, the AC50 is 25.1 µM (active).

Regarding `N#CCCn1c(=O)c(-c2cccs2)nc2cnc(Nc3ccccc3)nc21`, the AC50 result was “inactive”.

As to `O=C(COc1ccc(Cl)cc1Cl)N/N=C/CCc1ccccc1`, the AC50 entry was “inactive”.

Consider `Cc1ccc(Cn2cnc3c(nnn3Cc3ccc(Cl)cc3)c2=O)cc1`, for which the AC50 entry is “inactive”.

With `CNc1ccnc(-c2ccccc2CN(C)C)n1`, the activity, negative = inhibition is 0.444% [at 2.29 µM].

Consider `Cc1noc(C)c1COc1ccc(C(=O)NCC2CCCO2)cc1` (configuration not stated), for which the AC50 result was “inactive”.

For the molecule `O=C(CN1CCN(CC(=O)Nc2ccccc2Cl)CC1)Nc1ccc2c(c1)OCCO2`, the concentration at half-maximal activity (AC50) was 4.47 µM (active).

For `c1ccc2sc(SCCSc3nc4ccccc4s3)nc2c1`, the activity, negative = inhibition was 23.1% [at 11.4 µM].

As for `COc1ccc(-c2nc3cnc(N4CCN(C)CC4)nc3n(CCC#N)c2=O)cc1`, the AC50 entry was “inactive”.

On to `Cn1c(CNC(=O)Nc2ccccc2)nnc1SCc1ccccc1`, for which the AC50 was 8.91 µM (active).

Take `Cc1nnc(NC(=O)CSc2ncnc3c2cnn3-c2ccccc2C)s1`: the AC50 entry is “inactive”.

In the case of `Cc1ccc(C)c(Cn2c(C(=O)OC(C)C)cc3c2ccn3C)c1`, the AC50 is 8.91 µM (active).

For the molecule `N[C@@H]1CONC1=O`, the AC50 result is “inactive”.

In the case of `Clc1ccc(COc2ccccn2)cc1Cl`, the AC50 result was “inactive”.

For `c1ccc(Nc2nc(-c3cccnc3)nc3ccccc23)cc1`, the activity, negative = inhibition is -0.938% [at 2.29 µM].

As for `CN(C)/C=C/C(=O)c1ccc(F)cc1`, the AC50 result is “inactive”.

As to `ClC(=Nc1cccc2ccccc12)N(c1ccccc1)c1ccccc1`, the AC50 was 3.16 µM (active).

In the case of `CCOC(=O)c1ccc(N)cc1`, the activity, negative = inhibition was -13.8% [at 25.6 µM].

Consider `O=C(O)CSSCC(=O)O`, for which the activity, negative = inhibition is 22.5% [at 11.4 µM].

Consider `CCOCCCN1CC(C(=O)NCCc2ccc(C)cc2)CC1=O` (configuration not stated), for which the AC50 is 8.91 µM (active).

For `CC(=O)OC[C@@H]1O[C@H](C/C=N\O[C@@H](C)c2cn([C@H]3COC[C@H]3O)nn2)C=C[C@@H]1OC(C)=O`, the activity, negative = inhibition was 17.7% [at 11.4 µM].

In the case of `O=C(O)[C@H]1CN[C@H](C(=O)O)C1`, the AC50 entry is “inactive”.

`O=C(COc1cccc2ccccc12)N1c2ccccc2CCc2ccccc21`: the concentration at half-maximal activity (AC50) was 2.82 µM (active).

Regarding `COC(=O)C1=C(C)[C@@H](O)[C@@H](C)[C@H](c2c(OC)c(OC)c(C)c(OC)c2OC)O1`, the activity, negative = inhibition was -3.08% [at 11.4 µM].

Take `COCCNC(=O)COc1ccc(OCCNC[C@@H](O)COc2ccccc2)cc1`: the AC50 result was “inactive”.

For the molecule `O=C(OCC1CC(c2ccccc2)=NO1)c1ccc(Cl)cc1` (configuration not stated), the AC50 entry was “inactive”.

Take `Cn1cccc1C(=O)N1CCC2(CCN(Cc3ccncc3)CC2)CC1`: the AC50 is 10 µM (active).

With `O=C(NC(=S)Nc1ccc2c(c1)OCO2)c1ccccc1`, the AC50 is 3.98 µM (active).

With `CCNc1ncc2nc(-c3ccc(Cl)cc3)c(=O)n(C)c2n1`, the AC50 entry was “inactive”.

Take `CCN(CCCc1ccccc1)CCCc1ccccc1`: the AC50 entry is “inactive”.

`Br/C(=N\Nc1nn[nH]n1)c1ccncc1`: the activity, negative = inhibition is -3.74% [at 11.4 µM].

With `Cc1ccc(C(=O)NC(=S)Nc2ccc(S(=O)(=O)N3CCN(C)CC3)cc2)cc1`, the AC50 is 14.1 µM (active).

As for `CCCCCCCC/C=C\CCCCCCCC(=O)NCCc1ccc(O)c(O)c1`, the concentration at half-maximal activity (AC50) was 1.58 µM (active).

With `Cc1ccc(S(=O)(=O)N[C@H](CN)C(=O)O)cc1`, the activity, negative = inhibition was -0.685% [at 11.4 µM].

In the case of `N#Cc1cccc(-c2cncnc2-n2ccnc2)c1`, the activity, negative = inhibition is 12.2% [at 2.29 µM].

For `Cc1cccc(N2CC(O)=C(c3nc4ccccc4n3C)C2=N)c1`, the AC50 entry is “inactive”.

Consider `CCN(Cc1ccccc1)Cc1cccc([N+](=O)[O-])c1`, for which the AC50 is 10 µM (active).

Consider `COc1cccc(-c2nccc(NCc3cccnc3)n2)c1`, for which the activity, negative = inhibition is 0.577% [at 2.29 µM].

`O=C(CC(c1ccccc1)c1ccccc1)NCC1CCCO1` (configuration not stated): the AC50 was 20 µM (active).

For `c1ccc2c(CC3NCCN3)cccc2c1`, the activity, negative = inhibition is -9.35% [at 11.4 µM].

For the molecule `C[C@@H](CN1c2ccccc2Sc2ccccc21)N(C)C`, the AC50 result is “inactive”.

Regarding `O=C(CSCc1ccccc1Cl)NNC(=O)c1ccccc1`, the AC50 entry was “inactive”.

With `Cc1cc(OC(=O)c2ccccc2Br)cc(=O)n1C`, the AC50 result was “inactive”.

Consider `CCOC(=O)Cn1c(CN(Cc2ccccc2)Cc2ccccc2)nc2c1c(=O)[nH]c(=O)n2C`, for which the AC50 was 14.1 µM (active).

Take `Cn1c(-c2sc(=S)n(-c3ccccc3)c2N)nc2ccccc21`: the half-maximal activity concentration (AC50) is 2.51 µM (active).

Regarding `Oc1ccc(Cl)cc1C=Nc1cnc2ccccc2c1`, the activity, negative = inhibition is 1.22% [at 11.4 µM].

On to `Cc1nn(Cc2c(Cl)cccc2Cl)c(C)c1NC(=O)c1cnn2c(C(F)F)cc(-c3ccccc3)nc12`, for which the half-maximal activity concentration (AC50) was 1.26 µM (active).

For `COC(=O)[C@@]1(Cc2ccc(OC)cc2)[C@H]2c3cc(C(=O)N4CCCC4)n(CCc4c[nH]c5ccc(O)cc45)c3C[C@H]2CN1C(=O)c1ccccc1`, the AC50 is 3.16 µM (active).

Consider `CCCCOc1cc(C[C@@H]2CNC(=O)N2)ccc1OC`, for which the AC50 entry is “inactive”.

Regarding `O=c1cnc2cnc(N3CCOCC3)nc2n1C1CC1`, the AC50 entry was “inactive”.

Regarding `CCC(Sc1nc2cc3c(cc2c(=O)n1Cc1ccco1)OCO3)C(=O)Nc1cccc(OC)c1` (configuration not stated), the AC50 is 2 µM (active).

On to `O=C(Nc1ccccc1)N(Cc1ccccc1)CC(O)C(F)(F)F` (configuration not stated), for which the AC50 was 12.6 µM (active).

Turning to `COc1ccc(CN(CCN(C)C)c2ccccn2)cc1`, the AC50 result was “inactive”.

As to `CS(=O)(=O)N1CCC2(CCN(Cc3nccs3)CC2)CC1`, the AC50 entry was “inactive”.

For the molecule `CN(C)c1ccc(-c2cncnc2Nc2ccc(F)cc2)cc1`, the activity, negative = inhibition is -2.26% [at 2.29 µM].

In the case of `Fc1cccc(C2NC(=S)NC3=C2N2CCC3CC2)c1` (configuration not stated), the AC50 result was “inactive”.

For `CO[C@H]1COC(=O)C/C=C\[C@H](C)COC(=O)[C@@H](OCc2ccccc2)/C=C\[C@@H]1C`, the activity, negative = inhibition was -4.97% [at 11.4 µM].

With `COc1ccc(CC(=O)Nc2cccc(-c3nnc(-c4ccco4)o3)c2)cc1`, the AC50 was 0.316 µM (active).

With `Cc1cccc(OCCCC(=O)Nc2ccc(N3CCCCC3)cc2)c1`, the AC50 entry was “inactive”.

For the molecule `c1ccc(Nc2ncnc3ccc(-c4cccnc4)cc23)cc1`, the activity, negative = inhibition was 5.26% [at 2.29 µM].

In the case of `CO[C@H]1COC(=O)[C@H]2CCCN2C(=O)[C@@H](C)COC(=O)C/C=C\[C@@H]1C`, the activity, negative = inhibition was 7.11% [at 11.4 µM].

`Cn1nc(C(F)(F)F)c(C(=O)Nc2ccc(F)cc2F)c1Sc1ccc(C(F)(F)F)cc1`: the AC50 was 4.47 µM (active).

For `FC(F)(F)c1ccccc1-c1nc(NCCN2CCOCC2)c2ccccc2n1`, the activity, negative = inhibition was 12.6% [at 2.29 µM].

As to `CC(=O)Nc1nnc(S(N)(=O)=O)s1`, the activity, negative = inhibition was -15.9% [at 25.6 µM].

Consider `COc1cc(C2C(=O)N(C3CCCC3)CC(=O)N2Cc2ccco2)ccc1OC(C)C` (configuration not stated), for which the concentration at half-maximal activity (AC50) was 10 µM (active).

For the molecule `COc1ccc(-n2c(=O)c(CCc3ccccc3)nc3cnc(N(C)C)nc32)cc1`, the AC50 entry is “inactive”.

`COc1ccc(C(=O)N2CCC[C@@]3(CCN(CC(C)C)C3)C2)cc1`: the AC50 entry is “inactive”.

As to `CCOC(=O)c1sc(NC(=O)CSc2n[nH]c(-c3ccc(Cl)cc3Cl)n2)c(C#N)c1C`, the concentration at half-maximal activity (AC50) is 1.26 µM (active).

For the molecule `Cc1nc2ccccc2nc(C)c1=NO`, the AC50 entry is “inactive”.

For `O=C(CSc1nc2ccccc2c(=O)n1NC(=O)Cc1ccccc1)NCc1ccccc1Cl`, the half-maximal activity concentration (AC50) was 0.398 µM (active).

On to `COc1c(/C=N/Nc2nc(N3CCCCC3)nc(N3CCCCC3)n2)cccc1[N+](=O)[O-]`, for which the AC50 result was “inactive”.

Turning to `Cc1ccc(-c2c(C)sc(NC(=O)C3C4CCC(O4)C3C(=O)O)c2C(=O)OC(C)C)cc1` (configuration not stated), the AC50 result is “inactive”.

For `CC(=O)Nc1ccccc1C(=O)C(=O)O`, the AC50 entry is “inactive”.

For the molecule `C[C@@H]1c2cccc(O)c2C(O)=C2C(=O)[C@@]3(O)C(O)=C(C(N)=O)C(=O)[C@@H](N(C)C)[C@@H]3[C@@H](O)[C@@H]21`, the AC50 entry was “inactive”.

As for `CCn1cc(C(=O)O)c(=O)c2cnc(N3CCNCC3)nc21`, the AC50 entry is “inactive”.

Consider `COc1cccc(OC)c1OCCNC[C@@H]1COc2ccccc2O1`, for which the AC50 entry was “inactive”.

(Values after PubChem BioAssay AID1851 (National Center for Advancing Translational Sciences (NCATS), 2009).)
